Measured values from PubChem BioAssay (NCATS).
Inconclusive results are not listed. Entries that show only a call come without a potency. Values without a mark were called inactive. Active and inactive are the calls of the source. Calls follow the shape of the dose curve; as a rule, active = well fitted curve in the direction sought with a large enough effect; inconclusive = small, poorly fitted or top-dose-only effect, or another doubt; inactive = no such curve, though single readings can be large; an effect the other way counts as inactive or inconclusive.

Columns and labels:
[1] = Quantitative highthroughput screen to assess conditional lethalithy of NOMO1 cells grown in RPMI1640 with untreated serum (RPMI+s) (AID 1963876); also: nearly all actives have a fitted effect of over 35% in size
How it was run: (§1)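 Each medium arm—HPLM with 10% dialyzed FBS, or RPMI1640 with 5 mM glucose and 10% untreated or dialyzed FBS—was screened against an 11-point, 3-fold compound titration for 48 h at 37 °C, with CellTiter-Glo luminescence as endpoint.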

[2] = Quantitative highthroughput screen to assess conditional lethalithy of NOMO1 cells grown in RPMI1640 with dialyzed fetal bovine serum (RPMI+ds) (AID 1963877); also: nearly all actives have a fitted effect of over 30% in size; also: potency is read from the fitted curve at half-maximal effect; as to viability: series mostly up to about 46 µM
How it was run: as §1

[3] = Quantitative highthroughput screen to assess conditional lethalithy of P12 Ichikawa cells grown in RPMI1640 with untreated serum (RPMI+s) (AID 1963881); conditions: Potency: viability; also: nearly all actives have a fitted effect of over 35% in size; also: potency is read from the fitted curve at half-maximal effect; as to viability: series mostly up to about 46 µM
How it was run: as §1

[4] = Quantitative highthroughput screen to assess conditional lethalithy of SEM cells grown in Human Plasma-Like Medium with dialyzed fetal bovine serum (HPLM+ds) (AID 1963882); also: nearly all actives have a fitted effect of over 35% in size; also: potency is read from the fitted curve at half-maximal effect; as to viability: series mostly up to about 46 µM
How it was run: as §1

[5] = Quantitative highthroughput screen to assess conditional lethalithy of P12 Ichikawa cells grown in RPMI1640 with dialyzed fetal bovine serum (RPMI+ds) (AID 1963880); conditions: Potency: P12-Ichikawa viability; also: nearly all actives have a fitted effect of over 35% in size; also: potency is read from the fitted curve at half-maximal effect
How it was run: as §1

[6] = Cellular viability qHTS for adrenocortical cancer (ACC) cell line SW-13 (AID 1963989); conditions: SW-13 ACC cells viability, CellTiter-Glo, 48 h; activity (max response): active compounds read low; also: nearly all actives have a fitted effect of over 65% in size; also: potency is read from the fitted curve at half-maximal effect;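 as to activity (max response): cells grown in serum-free medium with ITS supplement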
How it was run: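 Compound titrations (up to 46 uM final, in DMSO) were applied to SW-13 cells for 48 h at 37C/5% CO2. Reading used CellTiter-Glo after 20 min at room temperature; fitted curves yielded IC50 and efficacy.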

[7] = Cellular viability qHTS for adrenocortical cancer (ACC) cell line NCI-H295R (AID 1963990); also: nearly all actives have a fitted effect of over 60% in size
How it was run: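 Readout: CellTiter-Glo luminescence, 20 min RT. Exposure: 48 h, 37C/5% CO2. Cells: NCI-H295R, ITS-DMEM serum-free. Range: up to 46 uM. Analysis: 4PL fit, IC50 plus efficacy.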

[8] = Quantitative highthroughput screen to assess conditional lethalithy of NOMO1 cells grown in Human Plasma-Like Medium with dialyzed fetal bovine serum (HPLM+ds) (AID 1963878); also: nearly all actives have a fitted effect of over 35% in size
How it was run: as §1

[9] = Quantitative highthroughput screen to assess conditional lethalithy of P12 Ichikawa cells grown in Human Plasma-Like Medium with dialyzed fetal bovine serum (HPLM+ds) (AID 1963879); conditions: Potency: viability
How it was run: as §1

[10] = Quantitative highthroughput screen to assess conditional lethalithy of SEM cells grown in RPMI1640 with unreated serum (RPMI+s) (AID 1963883); also: nearly all actives have a fitted effect of over 35% in size; also: potency is read from the fitted curve at half-maximal effect
How it was run: as §1

[11] = Quantitative highthroughput screen to assess conditional lethalithy of SEM cells grown in RPMI1640 with dialyzed fetal bovine serum (RPMI+ds) (AID 1963884); also: nearly all actives have a fitted effect of over 35% in size; also: potency is read from the fitted curve at half-maximal effect; as to viability: series mostly up to about 46 µM
How it was run: as §1

**Q.** For `Cc1[nH]c(C=C2C(=O)Nc3ccc(S(=O)(=O)Cc4c(Cl)cccc4Cl)cc32)c(C)c1C(=O)N1CCC[C@H]1CN1CCCC1`, which Potency [1] is on record?
**A.** inactive

**Q.** And the Potency [2]?
**A.** inactive

**Q.** And the Potency [3]?
**A.** inactive

**Q.** What about the Potency [4] of the same compound?
**A.** 2.35 µM (active)

**Q.** For `CC(C)(N)C(=O)N[C@H](COCc1ccccc1)C(=O)N1CCC2(CC1)CN(S(C)(=O)=O)c1ccccc12`, which Potency [1] is on record?
**A.** inactive

**Q.** What about the Potency [2] of the same compound?
**A.** 10.5 µM (active)

**Q.** And the Potency [5]?
**A.** 23.5 µM (active)

**Q.** And the Potency [3]?
**A.** 26.4 µM (active)

**Q.** What about the activity (max response) [6] of the same compound?
**A.** -9.29%

**Q.** What about the Potency [7] of the same compound?
**A.** inactive

**Q.** For `O=C(C=Cc1c(C(=O)O)[nH]c2cc(Cl)cc(Cl)c12)Nc1ccccc1`, which Potency [1] is on record?
**A.** inactive

**Q.** What about the Potency [8] of the same compound?
**A.** inactive

**Q.** And the Potency [9]?
**A.** inactive

**Q.** And the Potency [5]?
**A.** inactive

**Q.** And the Potency [3]?
**A.** inactive

**Q.** Which results are given for `C[C@@]12C[C@@]3(O)O[C@@H](O1)[C@]1(COC(=O)c4ccccc4)[C@@H]3C[C@@]12O[C@@H]1O[C@H](CO)[C@@H](O)[C@H](O)[C@@H]1O`?
**A.** Potency [1]: inactive; Potency [2]: inactive; Potency [5]: inactive; Potency [3]: inactive; Potency [4]: inactive; Potency [10]: inactive

**Q.** Which results are given for `Cn1cc(C=CC(=O)c2cccc(F)c2)cc1C=CC(=O)NO`?
**A.** Potency [1]: inactive; Potency [2]: inactive; Potency [9]: inactive; Potency [3]: inactive; Potency [4]: inactive; Potency [10]: inactive; Potency [11]: inactive

**Q.** What does the source list for `CC(=O)NCCC(=O)N[C@@H](CCC(N)=O)C(=O)N[C@@H](CO)C(=O)N[C@@H](CCC(N)=O)C(=O)N[C@@H](CCC(N)=O)C(=O)N[C@H](C(=O)N[C@@H](Cc1ccccc1)C(=O)N[C@]1(C)CCCCCCC=CCCC[C@@](C)(C(=O)N[C@@H](CCC(N)=O)C(=O)N[C@@H](CC(N)=O)C(N)=O)NC(=O)[C@H](CC(C)C)NC(=O)[C@H](CC(C)C)NC(=O)[C@@H](CCCNC(=N)N)NC(=O)[C@H](Cc2c[nH]c3ccccc23)NC(=O)[C@H](CC(C)C)NC(=O)[C@H](CC(N)=O)NC1=O)[C@H](C)O`?
**A.** Potency [1]: inactive; Potency [2]: inactive; Potency [5]: inactive; Potency [3]: inactive; Potency [10]: 833 nM (active); Potency [11]: 2.64 µM (active); Potency [6]: 28.2 µM (active)
